Test results reported in PubChem BioAssay AID1159580 (chemical genetic matrix, 2015).
In all, about 5,500 compounds went through this assay and about 2,000 (36%) were called active. About 18% were inconclusive and are not listed. Rule as the data show it: active = normalized growth mostly below about 0.91 (no sharp cut-off); inconclusive = no clear call, values can overlap the other calls; inactive = mostly above about 0.92. The list shows a part of the results.

Assay: chemical genetic growth profiling, strain panel (AID 1159580);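 also: tested at 20 µM; growth read once vehicle control cultures reached saturation at 30 °C; 1 = growth at the plate median or of vehicle wells; lower values mean less growth of the strain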
Conditions: S. cerevisiae deletion strains, growth OD

Measured: normalized growth

COc1cc([C@@H]2c3cc4c(cc3[C@@H](O)C3COC(=O)C32)OCO4)cc(OC)c1O (stereo not given in full)
inactive: locus YAL021C, strain ccr4, hits give low values 0.971 | locus YAL026C, strain drs2, hits give low values 0.982 | locus YAL030W, strain snc1, hits give low values 0.986 | locus YBL061C, strain skt5, hits give low values 0.988 | locus YBR009C, strain hhf1, hits give low values 0.988 | locus YBR023C, strain chs3, hits give low values 1 | locus YBR171W, strain sec66, hits give low values 0.996 | locus YBR231C, strain swc5, hits give low values 1 | locus YBR279W, strain paf1, hits give low values 0.997 | locus YCL011C, strain gbp2, hits give low values 0.988 | locus YCL016C, strain dcc1, hits give low values 0.981 | locus YCL061C, strain MRC1, hits give low values 0.978 | locus YCL069W, strain vba3, hits give low values 0.985 | locus YCR088W, strain abp1, hits give low values 0.988 | locus YDL005C, strain med2, hits give low values 0.979 | locus YDL040C, strain nat1, hits give low values 0.981 | locus YDR001C, strain nth1, hits give low values 0.977 | locus YDR069C, strain doa4, hits give low values 0.988 | locus YDR137W, strain rgp1, hits give low values 1 | locus YDR159W, strain sac3, hits give low values 0.994 | locus YDR195W, strain ref2 0.944 | locus YDR297W, strain sur2, hits give low values 0.989 | locus YDR334W, strain swr1, hits give low values 0.977 | locus YDR335W, strain msn5, hits give low values 0.985 | locus YDR392W, strain spt3, hits give low values 1.01 | locus YEL003W, strain gim4, hits give low values 0.997 | locus YEL037C, strain rad23, hits give low values 0.981 | locus YEL061C, strain CIN8 (second series), hits give low values 0.991 | locus YER015W, strain faa2, hits give low values 0.993 | locus YER016W, strain bim1, hits give low values 0.987 | locus YER111C, strain swi4, hits give low values 0.981 | locus YER155C, strain BEM2 (second series), hits give low values 1.01 | locus YFR010W, strain ubp6, hits give low values 0.973 | locus YGL167C, strain pmr1, hits give low values 0.975 | locus YGL173C, strain kem1, hits give low values 0.992 | locus YGL227W, strain vid30, hits give low values 0.995 | locus YGL240W, strain doc1, hits give low values 1.01 | locus YGL253W, strain hxk2, hits give low values 0.934 | locus YHR013C, strain ard1, hits give low values 0.964 | locus YHR027C, strain rpn1, hits give low values 0.986 | locus YHR030C, strain SLT2, hits give low values 1.03 | locus YHR079C, strain IRE1, hits give low values 1.04 | locus YHR142W, strain chs7, hits give low values 0.971 | locus YJL092W, strain hpr5, hits give low values 0.977 | locus YJL095W, strain BCK1 (second series), hits give low values 0.981 | locus YJL095W, strain BCK1, hits give low values 1.02 | locus YJL115W, strain asf1, hits give low values 0.966 | locus YJL129C, strain trk1, hits give low values 0.977 | locus YJL154C, strain vps35, hits give low values 0.985 | locus YJL164C, strain tpk1, hits give low values 0.967 | locus YJL166W, strain qcr8, hits give low values 0.997 | locus YJL187C, strain SWE1, hits give low values 1 | locus YJR066W, strain TOR1, hits give low values 0.993 | locus YKL160W, strain elf1, hits give low values 0.973 | locus YKR026C, strain gcn3, hits give low values 0.991 | locus YKR091W, strain srl3, hits give low values 0.978 | locus YLL001W, strain dnm1, hits give low values 0.953 | locus YLL026W, hits give low values 0.987 | locus YLL041C, strain sdh2, hits give low values 0.979 | locus YLR027C, strain aat2, hits give low values 0.991 | locus YLR113W, strain HOG1, hits give low values 1.03 | locus YLR221C, strain rsa3, hits give low values 1.02 | locus YLR258W, strain gsy2, hits give low values 0.985 | locus YLR262C, strain YPT6 (second series), hits give low values 1.05 | locus YLR320W, strain mms22, hits give low values 1.02 | locus YLR342W, strain FKS1, hits give low values 0.986 | locus YLR357W, strain rsc2, hits give low values 0.966 | locus YLR370C, strain arc18, hits give low values 0.983 | locus YLR384C, strain iki3, hits give low values 0.982 | locus YML120C, strain ndi1, hits give low values 0.985 | locus YMR058W, strain fet3, hits give low values 0.979 | locus YMR125W, strain sto1, hits give low values 0.979 | locus YMR129W, hits give low values 0.997 | locus YMR205C, strain PFK2, hits give low values 0.965 | locus YMR231W, strain pep5, hits give low values 0.977 | locus YNL071W, strain lat1, hits give low values 0.991 | locus YNL183C, strain NPR1, hits give low values 0.997 | locus YNL209W, strain ssb2, hits give low values 0.993 | locus YNL248C, strain rpa49, hits give low values 0.959 | locus YNL322C, strain KRE1 (second series), hits give low values 0.991 | locus YNR049C, strain mso1, hits give low values 0.986 | locus YOR001W, strain rrp6, hits give low values 0.979 | locus YOR070C, strain gyp1, hits give low values 0.983 | locus YOR080W, strain dia2, hits give low values 1 | locus YOR083W, strain WHI5, hits give low values 0.982 | locus YOR106W, strain vam3, hits give low values 0.958 | locus YOR231W, strain MKK1, hits give low values 1.03 | locus YOR265W, strain rbl2, hits give low values 0.987 | locus YOR270C, strain vph1, hits give low values 0.94 | locus YOR290C, strain snf2, hits give low values 0.952 | locus YPL051W, strain arl3, hits give low values 1.03 | locus YPL078C, strain atp4, hits give low values 0.949 | locus YPL106C, strain sse1, hits give low values 0.99 | locus YPL240C, strain hsp82, hits give low values 0.994 | locus YPL256C, strain CLN2, hits give low values 1.02
